Source: PubChem
In the library only some 15% were active in any assay of this set; here they are far more common.
ELG1 repair inh – blocks ELG1-dependent DNA repair in HEK293T cells; HEK293T ELG1-luciferase reporter, luminescence, 16 h; DNA damage induced by 5-fluorouridine; Potency, µM (highest dose often 46.1 µM), for inactives: at the top dose activity change, negative = inhibition, usual class: inhibitors; AID 504467; hit rate 2.3% among 330,000; further: nearly all actives have a fitted effect of over 55% in size
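HEK293T cells expressing luciferase-tagged ELG1 (2,000/well) received 5-Fluorouridine plus compound or DMSO for 16 hr at 37 °C. Luciferase was read by ONE-Glo luminescence after 30 min at room temperature.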
12-LOX inh – inhibitors of human 12S-lipoxygenase ALOX12 | purified 12hLO, xylenol orange hydroperoxide absorbance | Potency, µM (top dose mostly 108 µM), inactives show at the top dose activity change, negative = inhibition, most hits filed as inhibitors | AID 1671190 | hit rate 1.1% among 580,000
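Purified human 12hLO at 150 nM in 25 mM Hepes, 0.01% Triton X-100, pH 7.0, preincubated 15 min at room temperature with compound. Reaction started with 40 uM arachidonic acid, 30 min at room temperature. Hydroperoxide measured by Fe-xylenol orange, 573/405 nm absorbance ratio.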
DT40 TDP1 CPT – DT40-hTDP1 cell growth loss with CPT; chicken DT40 Tdp1-/-;hTDP1 cells + 20 nM CPT, ATP luminescence, 48 h; Potency, µM (highest dose often 46.2 µM), inactives show at the highest dose activity change, negative = growth inhibition, usual class: inhibitors; hit rate 12% among 420,000; further: nearly all actives have a fitted effect of over 55% in size
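Chicken DT40 Tdp1-/- cells complemented with human TDP1, 400 cells/well, exposed to compounds plus 20 nM camptothecin for at least 48 h at 37 C; viability read as ATP content by CellTiter-Glo luminescence.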
TDP1 cell noCPT – qHTS for Inhibitors of human tyrosyl-DNA phosphodiesterase 1 (TDP1): qHTS in cells in absence of CPT; Potency, µM (highest dose often 46.2 µM), without a hit: at the highest dose activity change, negative = growth inhibition, most hits filed as inhibitors; AID 686978, 2013; hit rate 15% among 420,000; DT40 Tdp1-/- hTDP1 cells, no CPT, ATP luminescence, 48 h; further: nearly all actives have a fitted effect of over 55% in size
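DT40 Tdp1-/-;hTDP1 cells, no CPT (DMSO vehicle only), 400 cells/well; compounds pin-transferred; ≥48 hr, 37 °C; CellTiter-Glo 30 min RT dark, luminescence read.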
RORgamma inh – blocks mouse ROR gamma transcriptional activity | P51450 | Potency, µM (series often up to 53.6 µM), without a hit: at the highest dose activity change, negative = inhibition, actives largely listed as inhibitors | Drosophila S2 Gal4-RORgamma UAS-luciferase reporter, 20 h | hit rate 5.4% among 310,000; further: nearly all actives have a fitted effect of over 60% in size
Target sequence (P51450 whole entry, looked up, the tested form may be a part): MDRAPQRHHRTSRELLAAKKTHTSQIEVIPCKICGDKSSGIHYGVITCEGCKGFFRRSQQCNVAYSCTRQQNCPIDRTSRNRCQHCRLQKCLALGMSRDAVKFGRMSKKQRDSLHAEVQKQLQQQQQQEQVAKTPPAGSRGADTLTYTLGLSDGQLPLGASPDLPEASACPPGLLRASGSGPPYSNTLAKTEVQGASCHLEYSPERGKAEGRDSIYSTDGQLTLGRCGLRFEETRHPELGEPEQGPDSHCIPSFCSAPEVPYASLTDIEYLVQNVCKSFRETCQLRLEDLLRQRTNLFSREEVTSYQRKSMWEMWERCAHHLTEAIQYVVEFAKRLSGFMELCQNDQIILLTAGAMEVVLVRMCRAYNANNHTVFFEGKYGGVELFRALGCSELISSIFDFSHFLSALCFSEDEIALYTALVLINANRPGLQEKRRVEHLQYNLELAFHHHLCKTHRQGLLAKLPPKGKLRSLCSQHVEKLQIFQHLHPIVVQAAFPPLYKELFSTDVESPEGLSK
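Using a luciferase readout, inhibitors were identified by reduced reporter activity in Drosophila cells coexpressing a copper-inducible Gal4–ROR gamma fusion and UAS-driven Photinus luciferase, incubated 20 hr after 700 uM copper sulfate.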
VP16 counter – Gal4-VP16 reporter inhibition counter-screen. Drosophila S2 Gal4-VP16 UAS-luciferase, luminescence, 20 h. Potency, µM (titrated, usually from 53.6 µM), for inactives: at the top dose activity, negative = inhibition, usual class: inhibitors. hit rate 3.5% among 310,000;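 further: Gal4-VP16 expression switched on by copper sulfate through the metallothionein promoter; nearly all actives have a fitted effect of over 50% in size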
Numbers without * were called inactive; ? = inconclusive; nt = not tested or not shown; [ ] = dose if it differs, or a comment. The call rests on the fitted dose curve; in most records, active means well fitted curve in the direction sought with a large enough effect; inconclusive means small, poorly fitted or top-dose-only effect, or another doubt; inactive means no such curve, though single readings can be large; an effect the other way counts as inactive or inconclusive. On the % scale 0 is the no-effect control and ±100 the full control effect; potency means the concentration at half of the fitted maximal effect.

SMILES | ELG1 repair inh | 12-LOX inh | DT40 TDP1 CPT | TDP1 cell noCPT | RORgamma inh | VP16 counter
COc1cc2sc3ccc(-c4ccc(CN5CCOCC5)cc4)cc3c(=O)c2cc1OC | ? | 7% | 18µM* | 13µM* | nt | nt
CCCn1c(-c2ccc(OC)cc2)nc2nc3ccccc3nc21 | -16% | 10% | 23µM* | 21µM* | 33% | 0%
CC(C)Cc1nc(NCC2CCCO2)c(C#N)c2c1CCCC2 (centres undefined) | nt | 4% | nt | nt | nt | nt
Brc1ccc(-c2csc(N3CCCCCC3)n2)cc1 | ? | 4% | -13% | -11% | 11µM* | ?
N#C/C(=C\c1ccc(O)c(Br)c1)c1nc2ccccc2[nH]1 | nt | -7% | nt | nt | nt | nt
O=C(NC1CCCCCC1)C1CC(=O)N(c2n[nH]c3cccc(F)c23)C1 (centres undefined) | nt | 18% | nt | nt | nt | nt
Cc1ccc(NC(=S)Nn2cnnc2)cc1 | 19% | ? | -19% | ? | -39% | -21%[10 µM]
CCOCCCNC(=O)N1CCC(OC2CCN(Cc3ccccc3)CC2)CC1 | nt | 37% | nt | nt | nt | nt
COc1ccc(CNC(=O)Cc2csc3nc(-c4ccc(C)cc4)cn23)cc1 | nt | -12% | -24% | -22% | nt | nt
CCC1=NN(C(=O)c2ccccc2O)C(O)(c2ccccc2)C1 (centres undefined) | -13% | -28% | 13µM* | 12µM* | 5µM* | 7.9µM*
O=C(c1cc(C2CC2)nn1-c1ccccc1)N1CCN(Cc2ccccc2F)CC1 | 8% | 9% | 16µM* | 23µM* | nt | nt
C=CCNC(=O)c1c[nH]c2cccnc12 | nt | 41%[176 µM] | nt | nt | nt | nt
CCOc1ccc(CN(C)C(=O)CCc2ccc(S(=O)(=O)N3CCCCCC3)cc2)cc1 | 7.9µM* | ? | -87% | -102% | nt | nt
Cc1c(NN=C(C#N)C#N)c(=O)n(-c2ccccc2)n1C | 5.8µM* | 2% | -85% | ? | ? | ?
COc1ccc(-c2oc3ncn(CCN4CCOCC4)c(=N)c3c2-c2ccc(OC)cc2)cc1 | 21µM* | 0% | 16µM* | 13µM* | -31% | -18%
CCCCNC(=S)N1CCn2cccc2C1c1ccc(F)cc1 (centres undefined) | ? | ? | 16µM* | ? | -106% | 8%
CC(=O)c1sc(Nc2ccc(Oc3ccccc3)cc2)nc1C | nt | -13% | ? | 21µM* | nt | nt
Oc1ccc(/C=N/Nc2cc(N3CCCC3)nc(N3CCCC3)n2)cc1O | -10% | ? | 18µM* | 21µM* | -3%[10 µM] | -13%
Cc1ccc(C)c2[nH]c(=O)c(CN(Cc3ccc4c(c3)OCO4)Cc3nnnn3Cc3ccco3)cc12 | ? | ? | ? | ? | ? | -2%
O=C(NC(=S)Nc1ccc(N2CCCCC2)cc1)c1ccc2c(c1)OCCO2 | ? | ? | ? | 16µM* | 3.5µM* | 5µM*
CCn1nc(C(=O)N2CC(C(N)=O)Oc3ccccc32)c2ccccc2c1=O (centres undefined) | nt | -1% | nt | nt | nt | nt
Cc1nn(-c2ccccc2)c2nc(C3CC3)cc(C(=O)Nc3ccccc3F)c12 | nt | -10% | 7.3µM* | 5.8µM* | nt | nt
CC1=NN(C(=O)CSCc2ccccc2)C(O)(c2ccccc2)C1 (centres undefined) | ? | -11% | -25% | -1% | ? | 13µM*
CCC(=O)c1ccc(OCC(O)CN(CCc2ccccc2)Cc2ccccc2)cc1 (centres undefined) | ? | ? | ? | 21µM* | -17% | ?
COc1ccccc1CNC(=O)CN1C(=O)COc2ccc(S(=O)(=O)N3CCCCC3)cc21 | 18% | -5% | ? | ? | 1% | -12%
SMILES | ELG1 repair inh | 12-LOX inh | DT40 TDP1 CPT | TDP1 cell noCPT | RORgamma inh | VP16 counter
CCc1cccc(NC(=O)CCc2nc3sc4c(c3c(=O)[nH]2)CCCC4)c1 | -6% | ? | 8.2µM* | 10µM* | nt | nt
Cc1ccc(N(CC(=O)Nc2ccc(OC(F)(F)F)cc2)S(=O)(=O)c2c(C)noc2C)cc1 | nt | -9% | 21µM* | 18µM* | nt | nt
CC(=O)Nc1ccc(-c2csc(NC3CC3)n2)c(F)c1 | nt | 14µM* | nt | nt | nt | nt
Cc1ccc(OCc2nc(CCN(C)C(=O)c3ccccc3C(F)(F)F)no2)cc1C | nt | 4% | nt | nt | nt | nt
CCC(C)NCCOc1ccc(Br)cc1 (centres undefined) | -6% | -42% | -14% | -30% | 3% | 6%
Cc1cccc(CNC(=O)CSc2nc3nc[nH]c3c(=O)[nH]2)c1 | nt | 3% | nt | nt | nt | nt
COC(=O)c1sc(NC(=O)c2ccc([N+](=O)[O-])o2)c(C#N)c1C | 4.6µM* | 0% | 9.2µM* | 6.5µM* | ? | -7%
CCc1nc2c(OCc3ccc(F)c(F)c3)cccn2c1N(C)C(=O)c1ccc(OC)cc1 | nt | -5% | 16µM* | 23µM* | nt | nt
COc1ccc(C(O)c2ncc(-c3cccc(C(F)(F)F)c3)[nH]2)cc1 (centres undefined) | nt | -12% | ? | ? | nt | nt
Cc1cccc(NS(=O)(=O)c2c(C)nn(C)c2C)c1C | nt | 1% | nt | nt | nt | nt
COc1ccc(-c2cn(CCCOCc3ccccc3)nn2)cc1 | ? | -12% | ? | ? | -59% | -5%
CC1(C)N=C(N)N=C(N)N1c1ccc(OCC(=O)Nc2ccccc2)c(Cl)c1 | nt | 0% | 1.2µM* | 0.73µM* | nt | nt
O=C(/C=C/c1ccccc1)N1CCN(Cc2ccccc2)CC1 | nt | -4% | nt | nt | nt | nt
Cc1cnc(NC(=O)C2CCC(C(C)(C)C)CC2)s1 (centres undefined) | ? | -11% | ? | ? | ? | ?
CC(CNc1ccccc1O)C(=O)O (centres undefined) | -3% | ? | ? | 26µM* | -10% | -8%
CCOc1ccc2c(n1)CCN(C(=O)c1ccco1)C2 | nt | 32% | nt | nt | nt | nt
O=C1NC2(CCCCC2)Cc2ccccc21 | ? | 21% | -14% | -27% | 21% | 5%
O=C(C1CCCC1)N1CCN(C(=O)N2CC3CC(C2)[C@H]2CCCC(=O)N2C3)CC1 (some centres undefined) | nt | 0% | nt | nt | nt | nt
Cc1c(C(=O)OCC2CCCCC2)[nH]c2c1C(=O)CC(c1ccc(Cl)cc1)C2 (centres undefined) | nt | -7% | -13% | -4% | nt | nt
COc1ccc(Nc2nc3ccccc3nc2NS(=O)(=O)c2ccc(Cl)cc2)c(OC)c1 | nt | -16% | nt | nt | nt | nt
